# Hits are enriched below; roughly 9.7% of the tested compounds scored in any of these assays.
# WNV protease inh: blocks West Nile virus NS2B-NS3 protease activity; P06935; WNV NS2B-NS3 protease, fluorogenic substrate Ex360/Em465; hits give low values; z-score (no concentration beside the values); 65,000 compounds, 0.18% hits; in the data active means z-score below about -3
# Target sequence (P06935 1371-1501 limits assumed): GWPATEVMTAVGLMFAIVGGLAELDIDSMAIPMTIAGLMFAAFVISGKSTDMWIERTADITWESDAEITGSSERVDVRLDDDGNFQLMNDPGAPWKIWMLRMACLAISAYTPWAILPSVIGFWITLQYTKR
# Target sequence (P06935 1502-1679 limits assumed): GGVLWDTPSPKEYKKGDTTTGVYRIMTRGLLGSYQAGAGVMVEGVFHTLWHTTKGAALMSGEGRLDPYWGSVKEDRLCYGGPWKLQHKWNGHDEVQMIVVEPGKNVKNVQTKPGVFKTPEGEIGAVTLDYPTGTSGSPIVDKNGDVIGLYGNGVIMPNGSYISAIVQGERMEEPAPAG
# M1 antagonist: antagonists of rat M1 muscarinic receptor; 64,000 compounds, 3.4% hits; P08482; CHO-M1 cells, Fluo-4 calcium, ACh EC80 antagonist mode; hits give low values; B-score at 10 µM;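 active means calcium fluorescence response, raw or row-and-column corrected B-score, differing from the plate sample mean either way at a set confidence level, mostly lower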
# M1 agonist: agonists of M1 muscarinic receptor; CHO-M1 cells, Fluo-4 calcium fluorescence, agonist mode; hits give high values; B-score at 10 µM; 64,000 compounds, 3% hits; AID 626;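 active means fluorescence rise, raw or as B-score row- and column-corrected plate score, outside the 99.7% band of its plate's samples, either direction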
# BAP1 inh: inhibitors of human BAP1 deubiquitinase; Q92560; recombinant BAP1, Ub-AMC hydrolysis fluorescence kinetic; hits give low values; calls only at 20 µM; 72,000 compounds, 0.48% hits;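 active means activity remaining at or below 50% of control, provided the compound also passes the data quality filters; inactive means the rest, including low values that fail the filters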;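 further: 100% = DMSO wells rate and 0% = substrate alone blank rate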
# Abs 340nm: compounds absorbing at 340 nm | fold change at 10 µM | AID 708 | compound absorbance at 340 nm, fold over control | 65,000 tested, under 10 active;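 active means at 10 µM dose, initial 340 nm absorbance at least 2 fold that of control wells; inactive means change under 2 fold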;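 further: initial absorbance extrapolated from kinetic A340 decline of NADH oxidation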
# Fluor 339 460: intrinsic fluorescence of library compounds, ex339/em460 – biochemical, MLSMR library, data from DPM-DC assay, artefact control, profiling panel; 65,000 compounds, 5.5% hits; fluorescence fold increase at 10 µM; compound autofluorescence, ex339/em460 nm, NADH buffer; hits give high values; 1 = no-compound wells, NADH background;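 active means at 10 µM, mean starting fluorescence two-fold or more over control wells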;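 further: signal is the first read of a kinetic run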
# Numbers without * were called inactive; i = inactive; . = no result shown.
SMILES,WNV protease inh,M1 antagonist,M1 agonist,BAP1 inh,Abs 340nm,Fluor 339 460
Cc1ccc(-c2nc3ccccc3n3nnnc23)cc1,2.62,0.146,-0.11,i,1.08,3.76*
C=COCCNC(=O)Nc1ccc(Cl)cc1Cl,-0.71,-0.00885,-0.0765,i,1,1.13
CSc1ccc(/C=N/n2nnnc2N)cc1,1.83,.,.,.,1.22,5.02*
CCn1nc(NC(=O)c2ccncc2)c2cc3ccccc3nc21,0.23,0.000745,0.638,i,1.04,1.19
O=C(Nc1ccccc1)N1CC=C(c2ccccc2)CC1,-1.16,0.15,0.35,i,1.04,1.2
Cc1oc2c(CN(C)C)c(O)ccc2c(=O)c1-c1cscn1,0.89,0.0572,0.802,.,1.09,4.91*
CC(=O)Nc1ccc2nc(-c3cccnc3)[nH]c2c1,0.93,-0.289,-0.554,i,1.06,1.34
O=C(c1ccco1)N(CCCN1CCOCC1)c1nc(-c2ccc(Cl)cc2)cs1,-3.11*,-0.0659,-0.599,i,1.03,1.22
Cc1cccn2c(=O)c3cc(C(=O)NCCCn4ccnc4)n(C)c3nc12,2.26,-0.663,-0.132,.,1.11,4.97*
Cc1ccc2nsnc2c1S(=O)(=O)N(Cc1cc2cccc(C)c2[nH]c1=O)CC1CCCO1 (stereo not given),-1.34,-3.17*,13*,i,1,1.05
COc1ccc2nc3c(cc2c1)c(NC(=O)c1cccs1)nn3CC(C)C,-0.57,-1,1.61,.,1,3.67*
O=S(=O)(c1ccc2c(c1)C(=NO)c1cc(S(=O)(=O)N3CCCCC3)ccc1-2)N1CCCCC1,1.5,-0.48,-1.32,i,1.04,2.02*
COc1ccccc1-c1nc(C#N)c(N2CCN(c3cccc(Cl)c3)CC2)o1,-0.63,-0.133,-0.434,.,0.91,3.52*
C=CCn1c(=NC(=O)C2CC2)sc2cc(NC(C)=O)ccc21,0.79,-0.00368,0.4,i,1.14,2.11*
Nc1ccc(O)cc1C(=O)OCC(=O)C12CC3CC(CC(C3)C1)C2,0.32,0.798,-0.0136,i,1.04,2.12*
CCc1c(C)c2ccc(O)c(CN(C)C)c2oc1=O,7.66,0.432,-0.352,.,1.17,2.32*
O=C(Nc1ccc(N2CCN(C(=O)c3ccccc3)CC2)cc1)c1cc2ccccc2o1,0.01,-0.94,-0.711,i,1.15,2.4*
O=C(Nc1nnc(-c2ccc([N+](=O)[O-])cc2)s1)c1ccccc1Cl,.,.,.,i,.,.
Cn1c(=O)[nH]c(=O)c2c1[nH]c(=S)n2C,.,.,.,i,.,.
O=C(Nc1sc2c(c1C(=O)N1CCCCC1)CCCC2)c1ccccc1,.,.,.,i,.,.
CCOc1ccc2[nH]c3c(N4CCN(c5ccccn5)CC4)ncnc3c2c1,-0.15,-1.04,-0.346,i,1.01,2.67*
C=C(C)Cn1c(SCC#N)nc2ccccc2c1=O,-1.05,-1,-0.0335,i,1.08,1.16
O=C1Nc2ccccc2C1=NC1CCS(=O)(=O)C1 (stereo not given),.,.,.,i,.,.
NC(=O)c1cc2cc(Br)ccc2oc1=Nc1ccc(Oc2ccccc2)cc1,.,.,.,i,.,.
CCCC(=O)N1CCN(S(=O)(=O)c2cc(Cl)ccc2OC)CC1,-1.56,-0.22,0.0328,i,0.97,5.14*
SMILES,WNV protease inh,M1 antagonist,M1 agonist,BAP1 inh,Abs 340nm,Fluor 339 460
CCCCC(C(=O)NCCC(C)C)N(CCCN1CCOCC1)C(=O)c1snc(C(N)=O)c1N (stereo not given),-0.45,0.025,0.687,.,1.05,2.08*
CCOC(=O)c1cc2c(=O)n3ccccc3nc2n(CCCOC)c1=NC(=O)C(C)(C)C,1.67,-0.63,-1.69,.,1.03,2.43*
CCCC(c1nnnn1Cc1ccco1)N1CCC(C(N)=O)CC1 (stereo not given),0.49,-0.0109,0.109,i,0.99,1.15
COc1ccc(N(Cc2cc3cc(OC)ccc3[nH]c2=O)C(=O)C2CCCO2)cc1 (stereo not given),-1.76,-0.997,-0.00296,.,1.09,2.88*
CCN(C)c1ccc(/C=N\n2nnnc2N)cc1,-0.04,0.447,-0.426,.,1.08,2.5*
N#Cc1c(-c2ccco2)cc(-c2cccnc2)nc1N,0.17,0.0256,-0.153,i,1.08,3.66*
CC(=O)N1CSCC1C(=O)N1CCN(c2ccc(N3CCOCC3)nn2)CC1 (stereo not given),0.89,0.637,-0.596,i,0.99,2.13*
Cc1cc(N2CCOCC2)nc2ccc(NC(=O)CCC(=O)N3CCC(C)CC3)cc12,-0.24,-0.232,0.896,i,1.02,4.75*
N#Cc1c(-c2ccco2)cc(C2CC2)nc1N,0.71,0.304,0.278,i,1.03,2.29*
CCn1c(=O)[nH]c2cc(C(=O)N3CCN(c4ccccc4)CC3)ccc2c1=O,0.04,-0.384,0.418,i,0.98,1.1
COc1ccccc1NC(=O)CN1C(=O)C(C)Oc2ccccc21 (stereo not given),1,0.231,-3.39*,i,1.04,1.02
COc1ccc2c(-c3ccccc3)cc(N3CCOCC3)nc2c1,-0.53,-0.0861,-0.244,.,1.04,2.91*
CCOCCCn1c(SCC(=O)NC(C)(C)C)nc2ccccc2c1=O,-0.24,0.0322,-0.356,i,1.01,1.09
O=C(COC(=O)CCc1c[nH]c(=O)[nH]1)Nc1ccccc1,-0.86,0.056,-0.0605,i,0.97,1.01
COc1ccc(-c2cc(C)c3c(ccc4ccccc43)n2)cc1,.,.,.,i,.,.
CCOC(=O)c1cnn2c(C(F)(F)F)cc(-c3cn(C)nc3C)nc12,1.38,-0.458,-0.225,i,1.18,3.73*
Fc1ccc(-c2nc(-c3ccccc3)c3ccccn23)cc1,.,.,.,i,.,.
Cc1occc1-c1nnc(SCC(=O)Nc2nccs2)n1CCc1ccccc1,0.21,-0.115,-0.0497,.,1.03,2.11*
COc1ccc(CNC(=O)CS(=O)Cc2nc(-c3ccccc3C)oc2C)cc1 (stereo not given),-0.49,0.0508,-0.021,i,1.03,1.09
Cc1cc(N2CCCCC2)nc(SCc2ccc(C#N)cc2)n1,-0.27,-1.21,-0.659,i,1.01,1.08
COc1ccc(C2C=C(c3ccc(Cl)cc3)Nc3nc(NC(C)=O)nn32)cc1 (stereo not given),-0.39,-1.7,235*,i,1.1,2.34*
O=C(Nc1ccc(-c2nc3ccccc3[nH]2)cc1)c1cccc(C(F)(F)F)c1,.,.,.,i,.,.
O=C(c1ccc(C(=O)N2CCN(c3cccc(Cl)c3)CC2)cc1)N1CCN(c2cccc(Cl)c2)CC1,.,.,.,i,.,.
CCCCNC(=O)c1cc2c(=O)n3cccc(C)c3nc2n1C,2.36,0.652,0.063,i,1.05,2.14*
Cc1nc2nc(-c3ccco3)nn2c(C)c1Cl,0.41,-0.00463,0.0873,i,1.07,3.95*
